# From article PMC11995724, “Antibiotic target discovery by integrated phenotypic and activity-based profiling of electrophilic fragments” (Cell chemical biology, 2025)
# The campaign covered roughly 3,200 compounds. About 110 (3.4%) showed an effect of 50% or more. The entries come from a sample that favours strong results as a whole.
# System: T1, V. cholerae SAD30
# T1 construct: SAD30
# Design: species or system S. aureus MSSA476 (TSB) or V. cholerae SAD30 (LB); 384-well bacterial growth screen at 25 uM, OD600 relative to DMSO control
# Conditions: relative growth, OD600, LB; 25 µM; inhibitor
row,SMILES,% of control remaining [%]
1,"C=CC(=O)N1CCC(C(=O)N[C@]2(C(=O)OC)CC[C@@H](C)CC2)CC1 [3-E17, methyl (1r,4r)-4-methyl-1-[1-(prop-2-enoyl)piperidine-4-amido]cyclohexane-1-carboxylate]",101.088
2,"O=C1C=CC(=O)N1c1cccc([N+](=O)[O-])c1 [10-P15, 1-(3-nitrophenyl)-2,5-dihydro-1H-pyrrole-2,5-dione]",35.6906
3,"O=C(CCl)c1ccc2c(c1)-c1ccccc1C2 [10-H17, 2-chloro-1-(9H-fluoren-3-yl)ethan-1-one]",91.4865
4,"Cc1cc(C(=O)CCl)c(C)n1C(C)c1ccccc1 (stereo not drawn) [10-P17, 2-chloro-1-[2,5-dimethyl-1-(1-phenylethyl)-1H-pyrrol-3-yl]ethan-1-one]",96.4738
5,"C=CCNC(=O)C(C#N)=Cc1cccc(C(F)(F)F)c1 [8-L09, 2-cyano-N-(prop-2-en-1-yl)-3-[3-(trifluoromethyl)phenyl]prop-2-enamide]",71.8559
6,"C=CC(=O)NC1CS(=O)(=O)C1 [3-P18, N-(1,1-dioxo-1lambda6-thietan-3-yl)prop-2-enamide]",112.909
7,"N#CC(=Cc1cccc(-c2ccncc2)c1)C(=O)NCc1ccco1 [9-B06, 2-cyano-N-[(furan-2-yl)methyl]-3-[3-(pyridin-4-yl)phenyl]prop-2-enamide]",87.4915
8,"Cc1cccc(C=C(C#N)C(=O)Nc2ccc(C(=O)O)cc2)c1 [8-M21, 4-[2-cyano-3-(3-methylphenyl)prop-2-enamido]benzoic acid]",75.7988
9,"Cc1cccc2[nH]cc(C(=O)CCl)c12 [10-H09, 2-chloro-1-(4-methyl-1H-indol-3-yl)ethan-1-one]",100.526
10,"CCc1ccc(OC(C)C(=O)N2CCN(C(=O)C(C)Cl)CC2)cc1 (stereo not shown) [6-H16, 1-[4-(2-chloropropanoyl)piperazin-1-yl]-2-(4-ethylphenoxy)propan-1-one]",86.302
11,"C=CC(=O)NCc1cscn1 [1-I07, N-[(1,3-thiazol-4-yl)methyl]prop-2-enamide]",90.1345
12,"O=C(O)c1csc(C(=O)CCl)c1 [10-E22, 5-(2-chloroacetyl)thiophene-3-carboxylic acid]",102.864
13,"N#Cc1ccc(C(=O)CCl)cc1 [10-F10, 4-(2-chloroacetyl)benzonitrile]",0
14,"Cc1ccc(Sc2ccc(NC(=O)CCl)cc2)cc1C [4-G03, 2-chloro-N-{4-[(3,4-dimethylphenyl)sulfanyl]phenyl}acetamide]",107.311
15,"COc1ccc(C=C(C#N)C(=O)Nc2cccc(C)c2)cc1 [8-M03, 2-cyano-3-(4-methoxyphenyl)-N-(3-methylphenyl)prop-2-enamide]",85.4521
16,"CC(C)C(=O)Nc1ccc(C(=O)CCl)cc1 [10-D04, N-[4-(2-chloroacetyl)phenyl]-2-methylpropanamide]",37.405
17,"COc1cc(Cl)c(C)cc1NC(=O)C(C#N)=CC=Cc1ccccc1 [8-A21, N-(4-chloro-2-methoxy-5-methylphenyl)-2-cyano-5-phenylpenta-2,4-dienamide]",93.0659

row,SMILES,% of control remaining [%]
1,"CC(Cl)C(=O)N(C)CCn1c(=O)oc2ccccc21 (stereo not drawn) [7-H15, 2-chloro-N-methyl-N-[2-(2-oxo-2,3-dihydro-1,3-benzoxazol-3-yl)ethyl]propanamide]",82.4715
2,"CC(Cl)C(=O)N(C)C[C@@H]1C[C@H](F)CN1c1ccnc(N(C)C)n1 (stereo partly drawn) [7-K16, 2-chloro-N-{[(2S,4S)-1-[2-(dimethylamino)pyrimidin-4-yl]-4-fluoropyrrolidin-2-yl]methyl}-N-methylpropanamide]",71.1052
3,"O=C(CCl)Cc1c(Cl)cccc1Cl [10-K15, 1-chloro-3-(2,6-dichlorophenyl)propan-2-one]",45.6653
4,"O=C(Cc1cccc(F)c1)N1CCSSCC1 [10-L21, 1-(1,2,5-dithiazepan-5-yl)-2-(3-fluorophenyl)ethan-1-one]",98.8116
5,"C[C@H]1CN(C(=O)CCl)CCN1C(=O)c1cscn1 [5-L05, 2-chloro-1-[(3S)-3-methyl-4-(1,3-thiazole-4-carbonyl)piperazin-1-yl]ethan-1-one]",86.0775
6,"COc1ccc(OC)c(N2C(=O)C=CC2=O)c1 [10-N15, 1-(2,5-dimethoxyphenyl)-2,5-dihydro-1H-pyrrole-2,5-dione]",24.7808
7,"O=C(CCl)c1cc2c3c(c1)CC(=O)N3CCC2 [10-G16, 6-(2-chloroacetyl)-1-azatricyclo[6.3.1.0,4,12]dodeca-4(12),5,7-trien-2-one]",27.7421
8,"Cc1nc(C)c(C(=O)CCl)o1 [10-N08, 2-chloro-1-(2,4-dimethyl-1,3-oxazol-5-yl)ethan-1-one]",41.4572
9,"C=CC(=O)NC(CO)c1ccnn1C (stereo not drawn) [2-D17, N-[2-hydroxy-1-(1-methyl-1H-pyrazol-5-yl)ethyl]prop-2-enamide]",92.203
10,"CC(NC(=O)CCl)c1ccc2c(c1)CCCC2 (stereo not drawn) [4-B03, 2-chloro-N-[1-(5,6,7,8-tetrahydronaphthalen-2-yl)ethyl]acetamide]",113.867
11,"CN(c1ccccc1)S(=O)(=O)c1cccc(NC(=O)CCl)c1 [4-H04, 2-chloro-N-{3-[methyl(phenyl)sulfamoyl]phenyl}acetamide]",111.106
12,"C=CC(=O)NCCc1nc(-c2ccccc2)nn1C [2-M12, N-[2-(1-methyl-3-phenyl-1H-1,2,4-triazol-5-yl)ethyl]prop-2-enamide]",85.4096
13,"COc1ccc(N2C(=O)C=CC2=O)c(OC)c1 [10-J15, 1-(2,4-dimethoxyphenyl)-2,5-dihydro-1H-pyrrole-2,5-dione]",26.9628
14,"O=C(CCl)NCc1ccc(OC(F)(F)F)cc1 [6-G08, 2-chloro-N-{[4-(trifluoromethoxy)phenyl]methyl}acetamide]",91.3072
15,"CC(NC(=O)CCl)c1cn(-c2ccccc2)nn1 (stereo not drawn) [5-O06, 2-chloro-N-[1-(1-phenyl-1H-1,2,3-triazol-4-yl)ethyl]acetamide]",103.73
16,"CC(Cl)C(=O)N(C)Cc1ccccc1 (stereo not drawn) [6-I13, N-benzyl-2-chloro-N-methylpropanamide]",78.87
17,"C=CC(=O)N1CCC(C(=O)NCc2ccoc2C)CC1 [1-E14, N-[(2-methylfuran-3-yl)methyl]-1-(prop-2-enoyl)piperidine-4-carboxamide]",89.0882
